# JMJD2A Tudor – blocks the human JMJD2A Tudor domain; O75164; AlphaScreen JMJD2A-Tudor / H3K4me3 peptide binding; Potency, µM (series often up to 114 µM), usual class: inhibitors; hit rate 4.4% among 390,000; AID 504339; also: nearly all actives have a fitted effect of over 50% in size
# Sfp PPTase inh – blocks B. subtilis Sfp PPTase activity; Potency, µM, usual class: inhibitors; hit rate 3.5% among 310,000; Biochemical Sfp PPTase activity, qHTS; Q9F4F7; AID 1490;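 also: the enzyme is Sfp with the accession as filed and its product quenches rhodamine fluorescence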
#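 Step 1, compound plus 15 nM Sfp-PPTase, 15 min, room temperature. Step 2, add rhodamine-CoA (5 uM) and BHQ-2-YbbR (12.5 uM). Step 3, read 525/598 nm fluorescence at 0 and 30 min.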
# G9a block – inhibitors of human histone lysine methyltransferase G9a; G9a H3K9 monomethylation, AlphaScreen, 2 h; Potency, µM (top dose mostly 102 µM), usual class: inhibitors; Q96KQ7; AID 504332; hit rate 8.8% among 350,000; also: nearly all actives have a fitted effect of over 75% in size
#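 Quantitative HTS format: methyltransferase activity on a biotin-tagged H3K9 peptide is measured by AlphaScreen, using a rabbit anti-monomethyl-H3K9 antibody with streptavidin donor and anti-IgG acceptor beads. Final levels are 20 nM enzyme, 500 nM peptide, 20 uM SAM; 2 h RT.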
# PLK1 PBD block – blocks phosphopeptide binding to human PLK1 polo-box domain; Potency, µM, usual class: inhibitors; Plk1 PBD binding of FITC phosphopeptide, fluorescence polarization; P53350; hit rate 2.8% among 360,000; also: series mostly up to about 57 µM; nearly all actives have a fitted effect of over 65% in size
# BAZ2B block – blocks human BAZ2B. Potency, µM (series often up to 114 µM), hits mostly inhibitors. hit rate 4.4% among 360,000. AlphaScreen BAZ2B-H3K14Ac peptide displacement. Q9UIF8. AID 504333; also: nearly all actives have a fitted effect of over 60% in size
#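 Compounds, titrated to a top concentration of 110 uM, were incubated 30 min at room temperature with preformed BAZ2B/acetyl-K14 H3 peptide complex (50 nM each). Proximity signal was measured by AlphaScreen after 20 min with beads.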
# HP1b binding inh – HP1-beta chromodomain-methylated histone interaction inhibition; P83916; AlphaScreen HP1-beta / biotin-H3K9me3 peptide binding; Potency, µM (doses to about 114 µM), hits mostly inhibitors; hit rate 0.56% among 390,000; also: nearly all actives have a fitted effect of over 70% in size
#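 HP1-beta protein (50 nM final) preincubated 30 min at room temperature with biotinylated H3(1-18)K9me3 peptide (50 nM) in PBS pH 7.4, 0.01% Tween-20, then compound added for 30 min. AlphaScreen streptavidin donor/nickel chelate acceptor beads (10 ug/mL final), 30 min dark, luminescence read.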
# Numbers stand for hits; 0 = inactive; ? = inconclusive; - = not tested or not shown; [ ] = dose if it differs, or a comment. Most compounds without a hit are left out; they make up all but 12% or so of the library. Calls follow the shape of the dose curve; as a rule, active = well fitted curve in the direction sought with a large enough effect; inconclusive = small, poorly fitted or top-dose-only effect, or another doubt; inactive = no such curve, though single readings can be large; an effect the other way counts as inactive or inconclusive.
SMILES,JMJD2A Tudor,Sfp PPTase inh,G9a block,PLK1 PBD block,BAZ2B block,HP1b binding inh
CCOc1ccccc1CNC(=O)Cn1cc2c(n1)-c1c(oc(C(=O)N3CCCC3)c1C)CC2,0,-,?,-,0,0
Cc1ccc2c(c1)c(=O)c(C(=O)c1ccncc1)cn2CC(=O)Nc1ccc(C(C)C)cc1,0,-,0,-,0,0
Cc1cccc(CNC(=O)CN2C(=O)C3CCCCN3c3ccc(C(=O)N4CCCC4)cc32)c1 (stereo unspecified),0,-,0,-,0,0
O=C(CNc1ccccc1)c1ccc([N+](=O)[O-])cc1,0,50µM,4.5µM,?,?,0
O=C1NC(=O)C(c2cn(-c3ccccc3)nc2-c2ccc(F)cc2)N1 (stereo unspecified),?,0,0[12.7 µM],5.3µM,0,0
CC(/C=N/n1c(-c2ccc(Cl)cc2)n[nH]c1=S)=C\c1ccco1,?,0,10µM,0,0,0
O=S(=O)(Nc1ccccc1Cl)c1cc(NC(=S)NCCN2CCOCC2)ccc1Cl,0,0,0,0,0,0
CC[n+]1ccccc1/C=C/c1ccc(N(C)C)cc1,?,0,28µM,0,?,0
COc1ccc2ccccc2c1C=NN1CCCCC1,-,-,-,0,-,-
COc1c(N2CCN(C(=S)NCc3ccccc3)C(C)C2)c(F)cc2c(=O)c(C(=O)O)cn(C3CC3)c12 (stereo unspecified),56µM,0,0,?,79µM,0
CCCn1cc(S(=O)(=O)c2ccc(OC)cc2)c(=O)c2cc(F)c(N3CCCCCC3)cc21,0,-,0,-,0,0
CCOc1ccc2[nH]c(O)c(NC(C)=O)c2c1,0,0,?,0,0,0
O=[N+]([O-])c1ccc(N2CCOCC2)cc1O,0,0,0,0,0,0
COc1ccc(OCCCC(=O)Nc2cc(Cl)ccc2-n2cncn2)cc1,0,-,44.7µM,0,0,0
CCc1cccc(CC)c1NC(=O)Cn1nnc2sc3c(c2c1=O)CCCC3,0,-,0,-,0,0
O=C(CN1CCN(c2ccccc2Cl)CC1)NC1CCCc2ccccc21 (stereo unspecified),1µM,?,8.9µM,0,20µM,?
FC(F)(F)c1cnc(NNC(=S)Nc2cccnc2)c(Cl)c1,0,0,22µM,?,0,0
C=CCn1c(SCc2cccc(C#N)c2)nnc1-c1ccccc1O,?,0,0,26.7µM,0,0
O=C(N/N=C\c1cc([N+](=O)[O-])ccc1N1CCOCC1)c1ccccn1,0,45µM,?,0,0,0
Cc1ccc(C)c(-n2c(-c3csc(C)c3)n[nH]c2=S)c1,22µM,0,0.28µM,0,0,0
CC1(C)CC(=O)C(CC(=O)c2ccccc2)=C(NN=C(N)N)C1,-,-,-,0,-,-
O=c1cc(-c2ccccc2)[nH]c2ccccc12,0,0,0[2.33 µM],0,0,0
CC(=O)N1CCc2[nH]c3ccc(C)cc3c2C1,0,0,0[2.33 µM],?,56µM,0
CCC(=O)Nc1cc(C)c(NC(=O)C23CC4CC(CC(C4)C2)C3)cn1,0,0,1.12µM,0,0,0
N#CC(C#N)=C1c2cc(S(=O)(=O)NCCO)ccc2-c2ccc(S(=O)(=O)NCCO)cc21,0,56.2µM,-,0,0,0
SMILES,JMJD2A Tudor,Sfp PPTase inh,G9a block,PLK1 PBD block,BAZ2B block,HP1b binding inh
C/C=C/C(=O)Nc1cccc(C2=NOC3(C2)C[C@@H](C(N)=O)N(C(=O)c2cc([N+](=O)[O-])cc([N+](=O)[O-])c2)C3)c1 (stereo partly specified),0,?,0[12.7 µM],0,0,0
CCc1ccc(NC(=O)NCCCN2CCCC2=O)cc1,0,0,0,0,0,0
Cc1ccc(/C=C/c2onc(C)c2S(=O)(=O)N2CCC(C(=O)N3CCN(c4ccccc4F)CC3)CC2)cc1,0,-,0,-,0,0
CC(NC(=O)C1CCCN1S(=O)(=O)c1ccc2c(c1)n(C)c(=O)c(=O)n2C)c1ccccc1 (stereo unspecified),0,0,-,0,0,0
COc1ccc(-c2c3c(=O)n(C)c(=O)n(C)c3c3n2-c2ccccc2NC3c2ccc(OC)cc2)cc1 (stereo unspecified),0,-,0,-,0,0
Cc1cccc(/C=C2\CCC(=C3SCCCS3)C2=O)c1,45µM,0,50µM,0,10µM,16µM
Cc1ccsc1/C=N/NS(=O)(=O)c1ccc([N+](=O)[O-])cc1,?,0,?,0,0,0
O=C(CSc1ccc(-c2ccccn2)nn1)c1ccc([N+](=O)[O-])cc1,?,32µM,40µM,0,8.9µM,0
CN(C)/C=N/C(=S)Nc1ccc(Cl)cc1,0,0,0,0,0,0
O=C(CN(Cc1ccco1)C(=O)CNS(=O)(=O)c1ccccc1)NCc1ccccc1,0,0,0[12.7 µM],0,0,0
Fc1ccccc1-c1csc(=Nc2cccnc2)n1CCCn1ccnc1,?,0,45µM,0,45µM,0
CC(C)=N/N=c1\scc(C)n1Cc1ccco1,0,0,0,0,0,0
COc1cccc(OC)c1C(=O)Nc1cccc(C(C)=O)c1,0,0,0,0,0,0
CCC1(c2ccccc2)SC(N)=NC1=O (stereo unspecified),0,-,-,0,-,0
CCN(CC)S(=O)(=O)c1ccc(NC2c3ccccc3C(=O)N2Cc2ccco2)cc1 (stereo unspecified),0,0,?,0,0,0
CCOC(=O)N1CCN(C(=O)c2ccc3nc(N4CCC(C)CC4)sc3c2)CC1,0,0,0[0.0925 µM],0,0,0
O=C(NNc1c2ccccc2nc2ccccc12)c1ccccc1O,?,?,?,0,7.9µM,0
Cc1ccc2nc(N(CCN3CCOCC3)C(=O)CCS(=O)(=O)c3ccccc3)sc2c1,0,-,0[0.501 µM],0,0,0
OC(CCc1cccc(Cl)c1)c1cccs1 (stereo unspecified),0,0,0,21µM,0,0
COc1ccc(NC(=S)NC(NC(=O)c2cccc3ccccc23)C(Cl)(Cl)Cl)c([N+](=O)[O-])c1 (stereo unspecified),?,0,45µM,0,?,0
CCCC(=O)Nc1nnc(C2CCCO2)s1 (stereo unspecified),?,0,0[0.501 µM],0,0,0
O=C(CSc1ncnc2nc[nH]c12)c1ccc(Cl)cc1,17.8µM,50.1µM,-,?,?,0
CCOC(=O)c1ccc(N2N=C(C)/C(=C/C=C/c3ccco3)C2=O)cc1,?,0,?,0,6.3µM,?
COc1cc(C(=O)NC(=S)Nc2ccc(Cl)cn2)cc(OC)c1OC,16µM,0,0,24µM,0,0
COc1ccc(-c2nc(N)n(C(=O)c3ccccc3Cl)n2)cc1,0,0,0,0,?,0
Cc1cc(S(=O)(=O)NCCCN2CCOCC2)c(C)cc1Cl,0,0,?,0,0,0
O=C(NC(=S)Nc1ccc(N2CCCC2)cc1)c1ccc(F)cc1,?,0,?,0,11.2µM,0
Oc1c(Br)cc(C=Nc2ccc3nc(-c4ccccc4)[nH]c3c2)c(O)c1Br,?,56µM,28µM,0,40µM,0
Oc1ccc(C(c2nnnn2C2CCCCC2)N2CCOCC2)cc1 (stereo unspecified),0,?,22µM,0,?,0
Brc1ccc(OCCCCN2CCCCC2)cc1,0,0,-,0,0,0
